Measured values: PubChem BioAssay AID1865 (National Center for Advancing Translational Sciences (NCATS), 2009)
Screen size: about 280,000 compounds; about 540 (0.19%) were called active. Not shown: some 2% with an inconclusive outcome. Calls follow the shape of the dose curve; as a rule, active = well fitted activation curve with a large enough effect; inconclusive = small, poorly fitted or top-dose-only effect; inactive = flat fitted curve, though single readings scatter. What follows is part of a selection rich in actives, with near analogues and random picks from the rest. Where a call stands in place of a potency, no number is given.

experiment: Quantitative High-Throughput Screen for Regulators of Epigenetic Control; settings: murine LDR cells, GFP reporter derepression, 30 h; series mostly up to 53.9 µM; also: nearly all actives have a fitted effect of over 60% in size
How it was run: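 In this reporter-derepression format, murine cells bearing a silenced integrated CMV-GFP locus incubate with test compound (30 h, 37 C), then are washed and imaged; fluorescent objects of 20–120 um count as induced cells.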
Potency is read from the fitted curve at half-maximal effect.

Compound	Potency
CCN1/C(=C/C(=S)Nc2ccccc2)Sc2ccccc21	inactive
Cc1ccc(Cl)cc1N(C)C(=O)C1CCCN(c2ncnc3onc(-c4ccc(F)cc4)c23)C1 (stereo unspecified)	inactive
COc1ccc(Cn2c(=O)c3oc4ccccc4c3n(CC(=O)Nc3ccc(F)cc3F)c2=O)cc1	11.2 µM (active)
Cc1ccc(NC(=O)c2ccc(CN3CC(=O)N4CCCCC4C3=O)cc2)c(Cl)c1 (stereo unspecified)	inactive
O=C(c1cccs1)N1CCCC(c2nc(-c3ccc(F)cc3)no2)C1 (stereo unspecified)	inactive
Cc1ccc(-c2cc(C(=O)N/N=C/C=C/c3ccco3)c3ccccc3n2)cc1C	inactive
Cc1ccccc1-n1nnc2c(=O)oc3ccccc3c21	15.8 µM (active)
C/[N+]([O-])=C\c1ccc([N+](=O)[O-])o1	inactive
CCOc1ccc(NC(=O)c2cc3c(=O)n(Cc4cccs4)ccc3nc2C)cc1	inactive
O=C(CSc1oc(-c2ccco2)nc1S(=O)(=O)c1ccc(Cl)cc1)c1ccccc1	inactive
COc1ccc(-c2cn3nc(N4CCCC(C(=O)NCCCOC(C)C)C4)sc3n2)cc1 (stereo unspecified)	inactive
COc1ccc(CCNc2ncnc3onc(-c4ccc(Cl)cc4)c23)c(OC)c1	inactive
CCc1ccc(CNCc2c(C(=O)O)n(Cc3ccc(F)cc3Cl)c3cc(OC)ccc23)cc1	inactive
CN(C)S(=O)(=O)c1cccc(NC(=S)N/N=C/C(=O)c2ccccc2)c1	inactive
CC1=C(C(=O)N2CCN(c3cccc(C(F)(F)F)c3)CC2)C2(CCCCC2)OC1=O	inactive
CC(=O)N1c2ccc(S(=O)(=O)N3CCCCCC3)cc2CC1C(=O)NCc1ccccc1C (stereo unspecified)	inactive
COc1ccc2c(c1)c(=O)c(C(=O)c1ccccc1)cn2CC(=O)Nc1ccc2c(c1)OCCO2	inactive
COc1ccccc1Nc1nc(N)nc(N)c1S(=O)(=O)c1ccccc1	inactive
CC(C)(C)c1ccc(OCC(=O)N2CCC(c3nc4ccccc4s3)CC2)cc1	inactive
Cc1ccc2nc(/C(C#N)=C/c3ccc(-c4ccc(C(=O)OC(C)C)cc4)o3)[nH]c2c1	1.41 µM (active)
COc1ccc(NC(=O)CCNS(=O)(=O)c2ccc3c(c2)CCCC(=O)N3)cc1Cl	inactive

Compound	Potency
COc1cccc(C(=O)c2sc3nc(-c4ccccc4)cc(C(F)(F)F)c3c2N)c1	1.58 µM (active)
Cc1ccccc1C(=O)Nc1nnc(S(=O)(=O)N(C)c2ccc(Cl)cc2)s1	inactive
Cn1c(C(=O)Nc2cccc(C(F)(F)F)c2)cc2c(=O)n3ccccc3nc21	inactive
COc1ccc(CCNC(=O)c2cn(C)c3ccc(S(=O)(=O)N(C)C4CCCCC4)cc3c2=O)cc1OC	inactive
COC(=O)c1ccc(C2C(C(=O)Nc3ccccc3)=C(C)Nc3nc4ccccc4n32)cc1 (stereo unspecified)	inactive
CSc1ccc(C2c3c(oc4ccccc4c3=O)C(=O)N2CCCN2CCOCC2)cc1 (stereo unspecified)	inactive
CC(C)(C)c1ccc(C(=O)N2CCC(c3nc(-c4ccc(S(=O)(=O)N5CCCC5)cc4)no3)CC2)cc1	inactive
CCCCCCc1cc2cc(-c3nnc(-c4ccccc4)o3)c(=O)oc2cc1O	1.78 µM (active)
COc1cccc(C(=O)Nc2ccc(-c3cc(C(F)(F)F)nn3-c3ccccc3)cc2)c1	inactive
COc1ccc(Cc2nc3ccc(C(=O)NCc4ccc(OC)cc4OC)cc3o2)cc1	inactive
COc1ccc(OC)c(NC(=O)C2CCCN(S(=O)(=O)c3ccc4c(c3)CCCC(=O)N4)C2)c1 (stereo unspecified)	inactive
Cc1ccc(NC(=O)Cc2ccc(NC(=O)N3CCCCc4ccccc43)cc2)cc1	inactive
CCN1/C(=C\c2ccc3ccccc3[n+]2CC)Sc2cc(C)ccc21	0.562 µM (active)
Cc1c(-c2nsc(NC(=O)c3cccc(Cl)c3)n2)nnn1-c1ccccc1C(F)(F)F	inactive
COc1cccc(NC(=O)N(Cc2cn(C)c3ccccc23)C2CCCCCC2)c1	inactive
Cc1nc2sc(C(=O)c3ccccc3)c(N)c2c2c1CCCC2	inactive
COc1cccc(-c2nnc(SCC(=O)N3CCC(C)CC3)o2)c1	inactive
COc1cc(OC)cc(C(=O)Nc2ccc3nc(Nc4cccc(C(F)(F)F)c4)cc(C)c3c2)c1	inactive
O=C(Nc1c(-c2ccc(F)cc2)nc2ccccn12)c1cccc(F)c1	inactive
CCOc1ccccc1C(=O)Nc1ccc2c(c1)N(C)C(=O)c1ccccc1S2	inactive
CCC(C(=O)Nc1cccc(Cl)c1C)n1nc(-c2ccc(C)cc2)ccc1=O (stereo unspecified)	inactive

Compound	Potency
COc1ccc(OCCCn2c(C)nc3cc(C)c(C)cc32)cc1	inactive
Cc1cc(Cl)ccc1NC(=O)Cc1ccc(NC(=O)N2CCCCc3ccccc32)cc1	inactive
CCOc1ccc(CNCc2c(C(=O)O)c(C)n(Cc3cccc(OC)c3)c2C)cc1OC	inactive
COc1cc(Cl)c(C)cc1NC(=O)CCc1nc2cccnc2n1Cc1cccs1	inactive
CCN1CCN(CCCNC(=O)c2ccc3c(c2)sc2nc(-c4ccc(OC)cc4)cn23)CC1	inactive
COc1cccc(CNCc2c(C(=O)O)n(Cc3ccc(C)cc3)c3cc(C)ccc23)c1OC	inactive
Cc1ccc2nc(-c3ccccn3)cc(C(=O)Nc3ccc4c(c3)OCO4)c2c1	15.8 µM (active)
O=C(Nc1ccc(Br)cc1)c1cc2nc(-c3ccccc3)cc(-c3ccccc3)n2n1	inactive
CCCC(=O)Nc1cc(C(=O)NCc2ccc(OC)cc2)ccc1S(=O)(=O)c1ccc(Cl)cc1	inactive
COc1ccc(CCNC(=O)CCCn2c(=O)c3ccccc3n(Cc3ccc(C)cc3)c2=O)cc1OC	inactive
COc1cccc(N=C2SC(C(=O)Nc3cccc(Cl)c3)CC(=O)N2C)c1 (stereo unspecified)	inactive
O=C(Nc1ccc2nc(SCC(=O)N3CCCc4ccccc43)sc2c1)c1ccc(F)cc1	inactive
COc1ccc(S(=O)(=O)c2c(Nc3cccc(Cl)c3)sc(C(=O)c3ccccc3)c2N)cc1	inactive
Cc1c(Cl)cccc1NC(=O)Cn1cc(C(=O)c2cccs2)c2ccccc21	inactive
Cc1cc(Nc2cccc(C(F)(F)F)c2)nc2ccc(NC(=O)c3ccc(=O)[nH]c3)cc12	inactive
Cc1ccc(/C=N/NC(=S)Nc2cccc(S(=O)(=O)N(C)C)c2)o1	3.98 µM (active)
CC(C)CCN(C(=O)Nc1ccc(Cl)c(Cl)c1)C(C)c1cccs1 (stereo unspecified)	inactive
CN(C)c1ccc(/C=C2\NC(=S)N(Cc3ccccc3)C2=O)cc1	7.08 µM (active)
Cc1cccc(C)c1-n1ncc(C(=O)NCCCN2CCCCC2)c1C1CCN(C(=O)OC(C)(C)C)CC1	inactive
